MT1-MMP txn act = MT1-MMP promoter transcription activation. HT1080 MT1-MMP promoter luciferase reporter, luminescence, overnight; active compounds read high. activation factor at 10 µM. hit rate 0.16% among 86,000. AID 750;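 active = activation factor of at least 2 for MT1-MMP transcription at 10 µM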
GALR2 ag = activates the human galanin receptor 2; hit rate 0.48% among 140,000; AID 803; activation, % (no concentration beside the values); O43603; GALR2-expressing cells, agonist activation read-out; in the data active = activation above about 5%, passing the limit was not always enough;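 also: 0% = vehicle buffer wells and 100% = reference agonist at full effect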
Smad3 FoxH1 inh = inhibitors of human Smad3 transcription factor binding | TR-FRET Smad3/Dy647-FoxH1 peptide binding, europium anti-His | inhibition, % at 25 µM | hit rate 0.29% among 88,000 | AID 630;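 active = compounds that reduce the energy-transfer binding signal between the protein and its labelled peptide by more than half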;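 also: 0% = Smad3 plus labelled peptide maximal FRET and 100% = peptide-only background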
S1P2 antag = blocks the human S1P2 receptor; cell-based S1P2 antagonist assay, inhibition at 5 uM; inhibition, % at 5 µM; hit rate 0.21% among 97,000; in the data active = inhibition above about 45%;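 also: CRE beta-lactamase reporter cells expressing human S1P2 stimulated with S1P; 0% = agonist at EC80 alone and 100% = agonist plus reference antagonist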
Target sequence (O95136 whole entry, looked up): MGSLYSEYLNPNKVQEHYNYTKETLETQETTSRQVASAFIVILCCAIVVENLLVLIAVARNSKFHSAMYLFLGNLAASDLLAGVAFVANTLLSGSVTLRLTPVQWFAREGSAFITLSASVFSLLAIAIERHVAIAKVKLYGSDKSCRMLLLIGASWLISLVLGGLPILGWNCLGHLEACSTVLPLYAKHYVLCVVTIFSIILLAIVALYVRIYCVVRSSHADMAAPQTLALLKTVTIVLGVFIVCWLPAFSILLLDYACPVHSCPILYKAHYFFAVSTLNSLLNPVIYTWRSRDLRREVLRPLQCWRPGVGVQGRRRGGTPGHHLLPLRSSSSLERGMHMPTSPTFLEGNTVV
GALR2 blocker = GALR2 (human) receptor antagonism | O43603 | GALR2-expressing cells, antagonist mode | hit rate 0.39% among 140,000 | inhibition, % at 4 µM; in the data active = inhibition above about 27%;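 also: cells stimulated with galanin 1-16 at roughly its EC80; 0% = agonist challenge control and 100% = basal control without agonist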
S1P2 ag = S1P2 (human) receptor agonism; activation, % at 4.5 µM; S1P2-expressing cell line, agonist reporter read-out; hit rate 0.46% among 97,000; AID 729; in the data active = activation above about 16%;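 also: 0% = vehicle low control and 100% = maximal reference agonist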
An asterisk follows results filed as active; nt = no result given. Hits are enriched below; roughly 1.4% of the tested compounds scored in any of these assays.

SMILES	MT1-MMP txn act	GALR2 ag	Smad3 FoxH1 inh	S1P2 antag	GALR2 blocker	S1P2 ag
Nc1ccc(O)cc1C(=O)OCC(=O)c1ccc(C2CCCCC2)cc1	nt	6.3*	nt	nt	12.8	nt
CC[C@H](CN(C)C)C(=O)c1ccco1	nt	nt	-10.2	nt	nt	nt
CC1(C)OC[C@@H]2O[C@H](n3cnc4c(N)nc(Cl)nc43)[C@H](OS(C)(=O)=O)[C@H]2O1	nt	nt	36.6	nt	nt	nt
COC(=O)CCCC(=O)O	nt	nt	-12.4	nt	nt	nt
Nc1nc2c(c(=O)[nH]1)CN(CCCN1CCOCC1)CN2	nt	nt	72.5*	nt	nt	nt
O=c1[nH]c(SCc2c(Cl)c(Cl)c(Cl)c(Cl)c2Cl)nc(=S)[nH]1	nt	nt	3.5	nt	nt	nt
COc1ccc(C2=Nn3c(nnc3-c3ccccc3)SC2)cc1OC	1	3.8	-1.1	-36.7	-7.3	27.2*
CCOC(=O)c1cc2c(=O)n3ccccc3nc2n(CC(C)C)c1=NC(=O)c1ccco1	nt	4.5	1.1	-57.8	0.2	14.1
COC(=O)C1=C(C)N(C)C(C)=C(C(=O)OC)C1c1ccsc1	1.1	-0.8	3.4	12.4	0.2	-3.6
CCC(C)NC(=O)c1ccccc1C(=O)NC(C)CC (centres undefined)	1.1	-1.8	-22.7	58.1*	-15.8	-0.7
COc1cc(-c2cc(-c3ccccc3)nc(SCC(=O)Nc3nccs3)c2C#N)cc(OC)c1OC	nt	-1.0	nt	-23.1	-3.2	30.9*
N[C@@H](Cc1nn[nH]n1)C(=O)O	nt	nt	3.8	nt	nt	nt
Cc1cc(/C=N/n2cnnc2)c(C)n1-c1ccc(Cl)cc1Cl	0.9	0.8	3.6	-17.4	-4.9	9.2
Nc1nc2c(c(=O)[nH]1)CN(c1ccc(S(N)(=O)=O)cc1)CN2	nt	nt	24.0	nt	nt	nt
O=C1Nc2ccc(Cl)cc2/C1=C/C1CC=CCC1 (centres undefined)	nt	5.0*	nt	nt	1.8	nt
COc1ccc(-c2nc3ccccn3c2NCc2ccc3c(c2)OCO3)cc1	1.6	-3.7	1.4	-13.8	3.2	-7.8
O=C1N/C(=N\N=C\c2cccnc2)SC1Cc1ccc(SC(F)F)cc1 (centres undefined)	nt	-0.9	nt	-15.6	11.2	30.5*
CCN(CC)CC[n+]1ccc2c(C)c3[nH]c4ccccc4c3c(C)c2c1	nt	nt	11.9	nt	nt	nt
Cc1c(Cl)c([N+](=O)[O-])nn1CC(=O)N1CCCC1	nt	-1.6	nt	nt	-1.9	nt
CCOc1ccc(OCCSc2nc3ccccc3[nH]2)cc1	1.2	-2.8	-12.3	-2.9	13.3	-4.0
CCc1ccc(C2=NN(c3ccc(S(N)(=O)=O)cc3)C(c3ccc(F)cc3)C2)cc1 (centres undefined)	nt	39.5*	nt	-3.7	-17.7	17.1*
CC(C)(SCc1ccccc1)[C@H](N)C(=O)O	nt	nt	-7.1	nt	nt	nt
Cc1nn(-c2ccc(S(=O)(=O)O)cc2)c(O)c1N=Nc1ccc(-c2ccc(N=Nc3ccc4c(S(=O)(=O)O)cc(S(=O)(=O)O)c(N)c4c3O)c(O)c2)cc1O.[Cu].[Cu]	nt	nt	101.0*	nt	nt	nt
Cc1ccc(CNC(=O)c2oc3ccc(S(=O)(=O)N4CCOCC4)cc3c2C)cc1	1.2	-1.8	22.4	50.4*	6.0	-6.0
Oc1ccc(Cl)cc1C=Nc1cnc2ccccc2c1	nt	nt	5.0	nt	nt	nt
SMILES	MT1-MMP txn act	GALR2 ag	Smad3 FoxH1 inh	S1P2 antag	GALR2 blocker	S1P2 ag
O=C(CSc1n[nH]c(-c2ccco2)n1)Nc1sc2c(c1C(=O)Nc1ccccc1)CCCC2	1	-1.1	14.4	-15.3	-2.8	-3.2
COc1cccc(-n2c(SCC(=O)Nc3sc4c(c3C(N)=O)CCC4)nc3ccccc3c2=O)c1	nt	-2.2	nt	-32.3	3.3	18.7*
Cc1ccc(-c2csc3ncnc(Sc4nnc(CN5CCCCCC5=O)o4)c23)cc1	nt	6.8	40.3	51.6*	27.0*	-9.8
O=C(O)c1cc(Cl)cc(Cc2cc(Cl)cc(C(=O)O)c2O)c1O	nt	nt	15.1	nt	nt	nt
CCOC(=O)/C(=N\Nc1ccc(Cl)cc1)c1csc(Nc2ccccc2)n1	nt	-0.5	nt	-19.9	-4.3	-0.1
CCCC(=O)Nc1ccc(N2CCN(C(=O)c3ccccc3C)CC2)cc1	0.9	-1.2	-3.5	5.6	32.9*	-6.1
Cc1ccc(-c2nn(-c3ccccc3)cc2/C=N/NC(=O)c2ccc(Br)o2)cc1	nt	-1.2	nt	100.5*	-10.0	-8.1
Cc1ccc(C(=O)Nc2ccc3cn[nH]c3c2)cc1S(=O)(=O)N1CCCCC1	2.1*	-0.4	-15.7	-3.0	-0.1	-4.3
Cc1ccc(S(=O)(=O)N2CCC(C(=O)O)(c3ccccc3)CC2)cc1	nt	nt	-5.1	nt	nt	nt
COc1cc2c(cc1OC)C1=C(C#N)CCC(=NC(=O)c3ccc(Cl)cc3)N1CC2	nt	0.5	nt	-14.2	-15.4	55.1*
C[C@@]12CC[C@H]3c4ccc(OCC(=O)O)cc4CC[C@@H]3[C@H]1CCC2=O	nt	nt	-12.3	nt	nt	nt
CCCCNC(=O)c1cc2c(=O)n3cccc(C)c3nc2n(Cc2ccccc2)c1=N	1.3	7.7*	-9.5	nt	3.9	nt
CCCOc1ccc(C2C(C(=O)OC)=C(C)N=C3SCCC(=O)N32)cc1OCC (centres undefined)	1.1	1.0	4.8	-41.2	-8.8	25.3*
Cc1ccc(/C=C/C(=O)Nc2sc3c(c2C#N)CCCC3)o1	nt	5.7*	nt	nt	1.5	nt
C[N@@+]1(CC[N@+]2(C)CCC[C@@H]2c2cccnc2)CCC[C@@H]1c1cccnc1	nt	nt	91.4*	nt	nt	nt
COc1ccc(-n2nnnc2S(=O)(=O)CC(=O)N2CCCCC2)cc1	0.3	-1.8	7.3	52.6*	48.2*	-9.6
Cc1ccc(S(=O)(=O)c2cc3c(=O)n4cc(C)ccc4nc3n(CC3CCCO3)c2=N)cc1 (centres undefined)	1	nt	-1.0	nt	nt	nt
Cc1c(C(=O)N/N=C/c2ccc(N(C)C)cc2)[nH]c2ccc(Cl)cc12	nt	6.4*	nt	nt	4.4	nt
O=S(=O)(O)CCCc1cccc2ccccc12	nt	nt	7.4	nt	nt	nt
CC1N=C2c3ccccc3N=C(SCc3cc(=O)n4cc(Cl)ccc4n3)N2C1=O (centres undefined)	1	0.5	5.6	-51.1	1.8	25.1*
CCOCCCn1c(=NC(C)=O)c(C(=O)OCC)cc2c(=O)n3ccccc3nc21	1	7.8*	13.5	-40.1	0.1	18.8*
Cc1ccccc1NC(=O)CC(O)(C(F)(F)F)C(F)(F)F	1	-1.0	-14.4	5.6	2.0	-2.8
COC(=O)Cn1c(=NC(=O)c2sc3ccccc3c2Cl)sc2cc(S(N)(=O)=O)ccc21	nt	0.0	nt	nt	0.9	nt
O=C1N/C(=C/c2ccc(N3CCCC3)cc2)C(=O)N1c1ccccc1	nt	1.9	nt	nt	16.2	nt
CN(CC(=O)O)Cc1c[nH]c2ccccc12	nt	nt	-8.3	nt	nt	nt
COc1ccc(CC(=O)Nc2ccc(-c3noc(COc4ccccc4C)n3)cc2)cc1	1	7.8*	5.9	nt	4.3	nt
COc1cccc(C2=NC(C)(C)NC(c3ccccc3O)C2)c1 (centres undefined)	2.1*	-1.0	-3.7	-1.1	1.9	-4.9

Screens as filed in PubChem BioAssay.
